Screens from PubChem BioAssay.
In the library only some 21% were active in any assay of this set; here they are far more common.
Pf growth 96h: P. falciparum growth inhibition at 96 hours; P. falciparum luciferase reporter growth, 96 h; Potency, µM (highest dose often 28.7 µM), without a hit: at the highest dose activity change, negative = inhibition, actives largely listed as inhibitors; 320,000 tested, 6.9% active; AID 504834; further: potency means the concentration at half of the fitted maximal effect; on the % scale 0 is the no-effect control and ±100 the full control effect
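Erythrocytes infected with luciferase-expressing P. falciparum were dispensed at 2% hematocrit and 0.05% parasitemia (final), then incubated with compounds 96 hours at 37 C in 5% CO2. Luminescence after detection reagent addition reported growth.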
Pf growth 48h: inhibits P. falciparum growth in the first generation, 48 h | P. falciparum luciferase growth in erythrocytes, 48 h | Potency, µM (doses to about 28.7 µM), for inactives: at the highest dose activity change, negative = inhibition, actives largely listed as inhibitors | 310,000 tested, 5.9% active | AID 504832; further: potency means the concentration at half of the fitted maximal effect; on the % scale 0 is the no-effect control and ±100 the full control effect
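Erythrocytes infected with P. falciparum carrying an integrated firefly luciferase reporter (2% hematocrit, 0.1% parasitemia final) were exposed to compounds in RPMI 1640 with 0.5% Albumax at 37 C, 5% CO2. Growth inhibition was scored as reduced luminescence.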
Shiga inhibitor: blocks Shiga toxin action in Vero cells; Vero cells, Shiga toxin protein synthesis inhibition reporter; inhibition, % at 38.7 µM; 290,000 tested, 9.2% active; AID 2315; in the data active means inhibition mostly above about 28%, no sharp cut-off; inactive means mostly below about 43%; further: 0% is about no effect
SARS PLP yeast: SARS-CoV PLP inhibition in yeast. Potency, µM (series often up to 32.9 µM), for inactives: at the top dose activity, positive = growth rescue, actives largely listed as activators. AID 485353. 330,000 tested, 0.19% active. S. cerevisiae expressing SARS-CoV PLpro, growth rescue; calls by dose curve; further: potency means the concentration at half of the fitted maximal effect; 0% is about no effect; nearly all actives have a fitted effect of over 55% in size
Cycloheximide cs: counter-screen for Shiga toxin inhibitors: cycloheximide protein synthesis inhibition; cell reporter, cycloheximide protein synthesis inhibition counterscreen; max response, %; 300,000 tested, 12% active; in the data active means max response mostly above about 13%, no sharp cut-off; inactive means mostly below about 14%; further: read at 38.3 µM for the half of the compounds with a filed dose; 0% is about no effect
NS1 function inh: inhibitors of influenza NS1 protein function; 270,000 tested, 0.4% active; Potency, µM (series often up to 46.1 µM), without a hit: at the top dose activity, positive = more growth; calls by dose curve; further: potency means the concentration at half of the fitted maximal effect; actives are rising curves; nearly all actives have a fitted effect of over 50% in size
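Read-out: OD600 growth recovery of NS1-expressing budding yeast. Cells grown overnight at 30C in -URA glucose medium, washed, resuspended and diluted 1:100 in 2% galactose assay medium, pH 6.0. Same strain lacking NS1 served as positive control.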
* marks the source's active call; other numbers are inactive results; ? = inconclusive; . = not tested or not shown; [ ] = remark or other dose. Unless noted, the call rests on the fitted dose curve; in most records, active means well fitted inhibition curve with a large enough effect; inconclusive means small, poorly fitted or top-dose-only effect, or another doubt; inactive means no such curve, though single readings can be large or run the other way.

SMILES | Pf growth 96h | Pf growth 48h | Shiga inhibitor | SARS PLP yeast | Cycloheximide cs | NS1 function inh
O=C(O)COn1c(-c2ccc(Cl)cc2)nc2ccc(Cl)cc21 | 19.9% | 15.2% | 86.8* | 0.0% | 15.4 | 0.0%
COC(=O)[C@@]1(C)[C@H]2C(=O)N(C)C(=O)[C@H]2[C@H]2CN=C(SCc3ccc(C#N)cc3)N21 | . | . | . | 5.0% | . | .
Cc1ccc(OCCCN2C(=O)C(=O)c3cc(C)ccc32)cc1 | 24.7% | -13.5% | -7.3 | -1.0% | -1.5 | -3.9%
CC(=O)Nc1cccc(C(=O)Nc2cccc(S(=O)(=O)NCc3ccco3)c2)c1 | ? | ? | . | 4.3% | . | .
O=c1[nH]c(=S)[nH]c(O)c1N=Nc1ccc2c(c1)OCO2 | 32.7% | 41.5% | 46.1* | -3.3% | 23.5* | .
C/C(=N\NC(=O)c1ccncc1)C12CC3CC(CC(C3)C1)C2 | 0.9% | -13.7% | 11.0 | -1.8% | 10.5 | 9.4%
O=C(c1ccccc1)N1CCN(c2ccc([N+](=O)[O-])c(NCc3cccnc3)c2)CC1 | ? | 9.28µM* | -9.0 | -0.1% | -7.1 | -6.1%
OCCN(/C=N/c1nc(-c2ccc(Br)cc2)cs1)CCO | . | 112.5% | 63.5* | -42.8% | 30.1* | -113.2%
O=C(N[C@@H](Cc1ccccc1)C(=O)OCc1ccccc1)c1nc[nH]c1C(=O)N1CCc2ccccc2C1 | 39.5% | ? | 16.2 | -4.0% | 18.1* | -11.3%
Cc1cc(OCC(=O)N(C)C2CCCCC2)cc(C)c1Cl | -5.3% | -2.1% | 91.1* | -3.1% | 41.6* | .
CCc1ccc(CC(=S)N2CCOCC2)cc1 | ? | 26.3% | 62.3* | -3.3% | 25.8* | .
CCN(C(=O)CN1C(=O)S/C(=C\c2ccc(Cl)cc2)C1=O)C1CCS(=O)(=O)C1 (stereo not drawn) | 26.9% | 0.2% | -11.2 | -2.1% | -1.9 | 7.1%
CC(C)n1c(SCC(=O)N2CCN(C)CC2)nc2c1c(=O)n(C)c(=O)n2C | 14.0% | 35.4% | -2.4 | -0.4% | -3.6 | 5.8%
COc1ccccc1OCC(=O)Nc1cccc(-c2nnc(-c3ccco3)o2)c1 | 31.7%[5.75 µM] | ? | 81.9* | 0.7% | 35.6* | .
Cc1ccccc1CNS(=O)(=O)c1csc(C(N)=O)c1 | 6.57µM* | -27.4% | -2.7 | 2.8% | 6.1 | 6.3%
O=C(O)CCCn1ccc2cc(S(=O)(=O)N3CCCC3)ccc21 | 13.1µM* | 2.6% | -5.1 | -1.5% | -1.4 | 7.4%
CCOC(=O)[C@@H]1[C@H]2COc3cc(OC)ccc3[C@H]2N2C(=O)N(c3ccc(C(F)(F)F)cc3)C(=O)[C@]12C | . | . | . | 7.1% | . | .
Cc1cccc2nc(CSc3nnnn3-c3ccccc3)cn12 | -35.4% | . | -9.7 | -3.8% | 3.3 | -67.3%
COc1ccccc1NC(=O)Cc1nnc(SCC(=O)c2ccc(F)cc2)n1C | 36.3% | ? | -8.3 | -2.3% | 0.6 | 11.1%
Cc1cccc(C(=O)N/C(=C\c2ccco2)C(=O)N2CCCC2)c1 | 23.0% | 10.5% | -3.8 | 6.8% | -3.4 | -2.6%
O=Cc1cc(N=Nc2cccc(C(=O)O)c2)ccc1O | -4.8% | -27.6% | 76.3* | 1.5% | 38.7* | .
Cn1c(=O)c2c(ncn2CC(=O)OCC(=O)Nc2ccc(F)cc2Cl)n(C)c1=O | . | . | . | -0.9% | . | .
CCCCCC(=O)Nc1ccc(Cl)cn1 | 19.4% | 45.4% | 60.9* | -1.7% | 39.4* | 2.7%
COc1ccccc1C(C)NC(=O)C1CCN(S(=O)(=O)c2cccs2)CC1 (stereo not drawn) | ? | ? | . | -1.7% | . | .
CCOC(=O)C1(Cc2ccc(Cl)cc2)CCN(Cc2cn(CC)nc2C)CC1 | -25.6% | -13.9% | -4.7 | 0.1% | -3.1 | -5.4%
O=C(NCC1CCN(C(=O)c2ccc([N+](=O)[O-])cc2)CC1)C(=O)Nc1ccccc1 | 14.7µM* | 2.6% | 5.4 | 1.7% | 18.3 | .
Cc1ccc(S(=O)(=O)N[C@H](C(=O)OCC(=O)N2N=C(c3ccc(Cl)cc3)CC2c2ccco2)C(C)C)cc1 (stereo partly drawn) | ? | 10.4µM* | -2.7 | 16.9% | 1.4 | 29.6%
Cc1ccc(C)c(CNS(=O)(=O)c2c(C(=O)N3CCCC3)c(C)n(C)c2C)c1 | ? | ? | -5.8 | -0.6% | -2.1 | -0.1%
COc1ccc2cc(C(=O)C3CCCN(C(=O)c4csnn4)C3)ccc2c1 (stereo not drawn) | ? | ? | 1.1 | -2.1% | 9.4 | -10.3%
